The whole screen tested about 1,000 compounds, of which about 360 (36%) were called active. Not all results are given here. A number with no mark means an inactive call.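 How the source made its calls: active means Fitted curve of melting temperature shift crosses the 1.0 threshold at or below the sample's highest valid tested concentration; inconclusive means Flat fit with activity 30 to 70, or invalid fit; inactive means Opposite direction, flat within 30, or no crossing.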

For this experiment, the target named is Fibroblast growth factor 22 (Homo sapiens) (UniProt Q9HCT0). Description: binders of human FGF22 protein, dose response, FGF22 synaptogenesis inhibitor project, biophysical, thermal shift, cherry-pick (AID 687022). Further: reference of the scale not given here. The following applies: recombinant FGF22 thermal shift, SYPRO orange melting; series mostly up to 38 µM; Tm shift activity: at the top concentration.
Fibroblast growth factor 22 (Homo sapiens), sequence (Q9HCT0 whole entry, looked up): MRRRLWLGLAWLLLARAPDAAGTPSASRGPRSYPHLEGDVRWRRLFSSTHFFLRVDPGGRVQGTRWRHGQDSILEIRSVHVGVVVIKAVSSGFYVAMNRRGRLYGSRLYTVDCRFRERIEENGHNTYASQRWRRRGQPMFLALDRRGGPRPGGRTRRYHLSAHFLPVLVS
On to `CC(C)(CNS(=O)(=O)c1ccc2c(c1)OCCO2)N1CCOCC1`, for which the “Tm shift activity” value was -0.045%.

As to `Cn1c(=O)[nH]c(=O)c2c1nc(SCC(O)CO)n2CCCc1ccccc1` (centres undefined), the “Tm shift activity” value was -0.205%.

With `Cc1[nH]c2ccccc2c1C(=O)C(=O)NCCOc1ccccc1`, the “Tm shift activity” value is 0.288%.

With `O=[N+]([O-])c1ccc(/C=N/Nc2ccc3ccccc3c2)o1`, the “Tm shift activity” value was -0.355%.

`CCOC(=O)[C@@H]1[C@H]2COc3cc(OC)ccc3[C@H]2N2C(=O)N(c3ccc(C)cc3)C(=O)[C@]12C`: the “Tm shift activity” value is -0.261%.

In the case of `C[C@H](CO)N1C[C@H](C)[C@@H](CN(C)C(=O)Nc2cccc3ccccc23)Oc2c(NS(C)(=O)=O)cccc2C1=O`, the “Tm shift activity” value was -0.1% [at 42 µM].

On to `C[C@H]1CN([C@@H](C)CO)C(=O)c2cc(NC(=O)c3ccncc3)ccc2O[C@@H]1CN(C)S(=O)(=O)c1cn(C)cn1`, for which the “Tm shift activity” value is 0.122%.

As for `C[C@H]1CN([C@@H](C)CO)C(=O)c2cc(NS(=O)(=O)c3ccccc3)ccc2O[C@@H]1CN(C)Cc1ccc(C(=O)O)cc1`, the “Tm shift activity” value is -0.154%.

In the case of `CCCCn1cnc2c(SCc3cccc(F)c3)nc(N)nc21`, the “Tm shift activity” value is -0.433%.

For the compound `O=C(COc1ccccc1)NCC(=O)NC1CCCCC1`, the “Tm shift activity” value was 0.061%.

Take `O=C(C[C@@H]1CC[C@@H](NC(=O)Nc2cc(F)ccc2F)[C@H](CO)O1)NCCCN1CCOCC1`: the “Tm shift activity” value was 0.042% [at 42 µM].

For the compound `CCOC(=O)Cn1c2ccccc2n2nc(CCC(=O)O)c(=O)nc12`, the “Tm shift activity” value is -0.267%.

As for `COCC(=O)N1C[C@@H]2[C@H](c3ccccc31)[C@H](CO)N2C(=O)c1ccccc1F`, the “Tm shift activity” value is 0.006% [at 42 µM].

As to `COc1ccccc1S(=O)(=O)N(C)C[C@@H]1Oc2cc(C#CCC(C)C)ccc2S(=O)(=O)N([C@@H](C)CO)C[C@H]1C`, the “Tm shift activity” value is 0.178% [at 42 µM].

As for `O=C(C[C@H]1C[C@@H]2c3cc(NC(=O)NC4CCCC4)ccc3O[C@@H]2[C@H](CO)O1)NCc1ccc2c(c1)OCO2`, the “Tm shift activity” value was -0.035%.

As to `CCCNC(=O)COCc1cc(-c2ccc3c(c2)OCO3)on1`, the “Tm shift activity” value was 0.027%.

For `O=C(COC(=O)CSc1ccc([N+](=O)[O-])cc1)NCCC1=CCCCC1`, the “Tm shift activity” value was -0.227%.

On to `O=C(NCC[C@@H]1CC[C@H](NC(=O)C2CCOCC2)[C@H](CO)O1)Nc1ccc(Cl)cc1`, for which the “Tm shift activity” value is 0.002% [at 42 µM].

`CC(=O)Nc1ccc(C(=O)N/N=C/c2cc(Br)cc(Br)c2O)cc1`: the “Tm shift activity” value was 0.474%.

On to `O=C(N/N=C/c1c[nH]c2ccccc12)c1ccc2c(c1)OCCO2`, for which the “Tm shift activity” value was -0.175%.

Regarding `COc1ccc(NS(=O)(=O)c2cccc(C(=O)NN=Cc3ccc(OC)c(O)c3)c2)cc1`, the “Tm shift activity” value was -0.26%.

For `COc1ccc(/C=N/NC(=O)c2cccc([N+](=O)[O-])c2)cc1OC`, the “Tm shift activity” value is 0.04%.

With `Cc1c(/C=N\NC(=O)c2cccc(F)c2)cnn1C`, the “Tm shift activity” value was -0.081%.

For `Cc1nn(-c2ccccc2)c(Cl)c1/C=N/NC(=O)c1cccnc1`, the “Tm shift activity” value is -0.238%.

Consider `CC1CC(CC(=O)NC(=S)Nc2ccccc2Cl)C(=O)O1` (centres undefined), for which the “Tm shift activity” value was -0.235%.

Turning to `CNC[C@H]1Oc2ccc(NC(=O)Cc3cn(C)c4ccccc34)cc2C(=O)N([C@H](C)CO)C[C@H]1C`, the “Tm shift activity” value was -0.055% [at 42 µM].

Consider `COc1ccc(S(=O)(=O)N(C)C[C@@H]2Oc3ccc(NC(=O)Nc4ccccc4)cc3CC(=O)N([C@H](C)CO)C[C@@H]2C)cc1`, for which the “Tm shift activity” value is -0.087% [at 42 µM].

As for `CC(=O)Oc1ccc(C(=O)Nc2ccccc2C(=O)N2CCCCC2)cc1`, the “Tm shift activity” value is -0.094%.

For `COc1ccccc1C(=O)NNC(=O)c1ccc(NC(=O)c2ccccc2)cc1`, the “Tm shift activity” value was 0.273%.

On to `CCCN(C)C[C@H]1Oc2cc(C#Cc3cccnc3)ccc2S(=O)(=O)N([C@H](C)CO)C[C@@H]1C`, for which the “Tm shift activity” value was 0.518%.

For `C[C@@H]1CN([C@@H](C)CO)C(=O)c2cccc(NC(=O)c3ccc(-c4nccs4)cc3)c2O[C@@H]1CN(C)C`, the “Tm shift activity” value is 0.253%.

On to `CN(C)CC(=O)Nc1ccc2c(c1)[C@@H]1C[C@H](CC(=O)N(C)C)O[C@@H](CO)[C@@H]1O2`, for which the “Tm shift activity” value is 0.094%.

For the compound `O=C1COc2ccc(S(=O)(=O)N3CCCC3)cc2N1`, the “Tm shift activity” value is -0.074%.

As for `C[C@H]1CN([C@@H](C)CO)C(=O)c2cc(NS(=O)(=O)c3cn(C)cn3)ccc2O[C@H]1CN(C)Cc1ccccc1`, the “Tm shift activity” value was -0.139%.

For the compound `OC[C@H]1[C@@H](c2ccc(-c3cccnc3)cc2)[C@@H]2CN(Cc3ccccn3)CCCCN12`, the “Tm shift activity” value was -0.15%.

For the compound `O=C(C[C@H]1CC[C@H]2[C@@H](COC[C@@H](O)CN2C(=O)C2CC2)O1)NCc1ccncc1`, the “Tm shift activity” value was -0.062% [at 42 µM].

With `Cc1nn(C)cc1NC(=O)C[C@H]1CC[C@@H]2[C@@H](COc3ccc(NC(=O)NC(C)C)cc3C(=O)N2C)O1`, the “Tm shift activity” value is -0.291%.

Consider `COc1cccc(NC(=O)N[C@H]2C=C[C@@H](CC(=O)N3CCN(C)CC3)O[C@H]2CO)c1`, for which the “Tm shift activity” value is 0.241% [at 42 µM].

Consider `O=C1C=CCCN1S(=O)(=O)/C=C/c1ccccc1`, for which the “Tm shift activity” value is 0.169%.

For `CCOc1ccc(C(=O)CCC(=O)Nc2ccc(C)cn2)cc1`, the “Tm shift activity” value is 0.045%.

For `CCC(CC)CN1CCC(CN2C(=O)C(=O)NC[C@@H]2CC(C)C)CC1`, the “Tm shift activity” value was 0.023%.

Turning to `O=C(C[C@H]1C[C@@H]2c3cc(NC(=O)NC4CCCC4)ccc3O[C@@H]2[C@H](CO)O1)NC1CCCC1`, the “Tm shift activity” value was -0.22%.

Regarding `Nc1nccc(-c2ccc(-n3cccc3)cc2)n1`, the “Tm shift activity” value was -0.117%.

For the compound `CO[C@H]1CN(C)C(=O)c2ccc(NS(=O)(=O)c3ccc(Cl)cc3)cc2OC[C@@H](C)N(C(=O)NC(C)C)C[C@H]1C`, the “Tm shift activity” value is -0.141% [at 42 µM].

Turning to `COCCNC(=O)CCc1nnc2ccc(N3CCC(C)CC3)nn12`, the “Tm shift activity” value was -0.14%.

As to `CC(C)(C)NC(=O)N1CCC(CO)(Cc2ccccc2Cl)CC1`, the “Tm shift activity” value was -0.024%.

`CC(=O)N1[C@H](CO)[C@H](c2ccccc2)[C@H]1CN(C(=O)c1cccc(F)c1)C(C)C`: the “Tm shift activity” value was -0.225%.

In the case of `Cc1noc(C)c1S(=O)(=O)Nc1ccc2c(c1)CC(=O)N([C@@H](C)CO)C[C@@H](C)[C@@H](CN(C)Cc1ccc(Cl)c(Cl)c1)O2`, the “Tm shift activity” value was -1.12% [at 42 µM].

On to `CCCNC(=O)N1[C@@H]2CN(C(=O)c3ccccc3)c3ccccc3[C@@H]2[C@@H]1CO`, for which the “Tm shift activity” value is 0.376% [at 42 µM].

On to `O=C(O)C1CSC(c2ccc3c(c2)OCO3)N1` (centres undefined), for which the “Tm shift activity” value is 0.16%.

As to `OC[C@@H]1[C@H](c2ccc(Br)cc2)[C@@H]2CN(Cc3cncnc3)CCCCN12`, the “Tm shift activity” value is -0.264% [at 42 µM].

As for `CO[C@H]1CN(C)C(=O)c2cc(NC(=O)CC(F)(F)F)ccc2OC[C@@H](C)N(C(C)=O)C[C@H]1C`, the “Tm shift activity” value was -0.187% [at 42 µM].

As to `CNC[C@H]1Oc2ccc(NC(=O)Nc3ccc(OC)cc3)cc2C(=O)N([C@H](C)CO)C[C@@H]1C`, the “Tm shift activity” value is -0.083% [at 42 µM].

Take `CNC[C@@H]1Oc2c(NS(=O)(=O)c3ccc(OC)cc3)cccc2C(=O)N([C@@H](C)CO)C[C@@H]1C`: the “Tm shift activity” value was -0.136%.

In the case of `COc1ccc(S(=O)(=O)N(C)C[C@@H]2Oc3c(NC(=O)c4cc(C)nn4C)cccc3C(=O)N([C@H](C)CO)C[C@H]2C)cc1`, the “Tm shift activity” value was -0.141% [at 42 µM].

On to `COc1ccc(S(=O)(=O)N/N=c2\oc3c(OC)cccc3cc2S(=O)(=O)c2ccc(C)cc2)cc1OC`, for which the “Tm shift activity” value is 0.599%.

Consider `O=C(N[C@H]1CC[C@@H](CCNS(=O)(=O)c2ccc(F)cc2)O[C@H]1CO)C1CCCC1`, for which the “Tm shift activity” value was -0.05% [at 42 µM].

Take `CN1C(=O)c2cc(NC(=O)Cc3ccccc3)ccc2OC[C@@H]2O[C@H](CC(=O)O)CC[C@H]21`: the “Tm shift activity” value is -0.126%.

`CO[C@@H]1CN(C)C(=O)c2cc(NC(=O)NC(C)C)ccc2OC[C@@H](C)N(C)C[C@@H]1C`: the “Tm shift activity” value is -0.329%.

The values are drawn from PubChem BioAssay AID687022 (Broad Institute, 2013).
